Screening results from PubChem.
Hits are enriched below; roughly 11% of the tested compounds scored in any of these assays.
USP30 inh = human USP30 deubiquitinase inhibition; Q70CQ3; actives 5.3% (n = 47,000); inhibition, % at 25 µM; AID 1645860; purified USP30, Ub-rhodamine cleavage fluorescence
USP28 inh = inhibitors of human USP28 deubiquitinase; purified USP28, Ub-rhodamine cleavage fluorescence, 30 min; AID 1645857; inhibition, % at 25 µM; actives 3% (n = 47,000)
OTUD3 block = human OTUD3 deubiquitinase inhibition | Q5T2D3 | actives 0.7% (n = 47,000) | AID 1645858 | inhibition, % at 25 µM | purified OTUD3, Ub-rhodamine fluorescence, 2 h
Target sequence (Q5T2D3 whole entry, looked up): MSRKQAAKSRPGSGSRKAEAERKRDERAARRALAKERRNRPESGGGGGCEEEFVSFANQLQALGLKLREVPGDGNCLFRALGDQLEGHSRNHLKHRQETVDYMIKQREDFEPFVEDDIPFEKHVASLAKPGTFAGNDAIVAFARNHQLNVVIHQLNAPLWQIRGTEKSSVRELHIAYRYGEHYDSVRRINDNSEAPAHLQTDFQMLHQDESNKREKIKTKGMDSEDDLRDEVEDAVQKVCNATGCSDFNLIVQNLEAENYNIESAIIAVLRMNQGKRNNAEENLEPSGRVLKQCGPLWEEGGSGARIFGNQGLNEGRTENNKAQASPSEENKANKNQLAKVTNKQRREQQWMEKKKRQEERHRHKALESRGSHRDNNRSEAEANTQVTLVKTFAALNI
USP17 inh = inhibitors of human USP17 deubiquitinase; purified USP17, Ub-rhodamine cleavage fluorescence, 3 h; inhibition, % at 50 µM; actives 6.5% (n = 47,000); AID 1645855
The depositor's hits bear a star; i = inactive; . = no result shown. Cut-off read from the data, not from the text of the source: active = inhibition above about 30%; inactive = the rest.

SMILES	USP30 inh	USP28 inh	OTUD3 block	USP17 inh
Cc1cccc(NC(=O)c2nc(N3CCSCC3)c3cnn(C)c3n2)c1	18.9	11.2	5.3	64.4*
COc1cc2ccccc2cc1C(=O)OC(C)C(=O)Nc1ccc(Oc2ccccc2)cc1 (stereo not drawn)	-0.6	3.6	-0.7	0.0
COc1cccc(NC2=NS(=O)(=O)C(c3ccc(F)cc3)=C2C)c1	33.2*	11.1	3.5	2.7
Cc1ccc(Cl)cc1NC(=O)c1cccc(-n2cnnn2)c1	7.7	-13.4	-4.1	-1.9
Cc1cc(C(=O)CN2CCN(Cc3ccc4c(c3)OCO4)CC2)c(C)n1-c1ccc2c(c1)OCO2	-15.6	18.1	6.0	54.6*
CC(=O)N1CCCC1c1cnc(N2CC3(CCCCC3)OC2=O)cn1 (stereo not drawn)	27.1	8.6	8.2	11.3
COc1ccc(NS(=O)(=O)c2ccc3c(c2)CCCC(=O)N3)c(OC)c1	-5.5	-8.0	-2.3	4.5
Cc1ccc(S(=O)(=O)N2CCOC23CCN(C(=O)c2ccccc2)CC3)cc1	32.9*	15.7	12.4	9.4
Cc1occ2c1C(=O)c1c(O)ccc(O)c1C2	57.5*	89.2*	93.6*	94.8*
COc1ccc(-c2csc(-c3cc4c([nH]c3=O)CC(c3ccco3)CC4=O)n2)cc1 (stereo not drawn)	-188.4	-22.9	2.9	21.1
Cc1ccc(C(=O)Nc2c(C(=O)N3CCN(c4ccccc4)CC3)[nH]c3ccccc23)cc1	-0.2	13.4	45.6*	33.9*
O=C1C(O)=C(c2ccc(O)cc2)C(=O)C(O)=C1c1ccccc1	33.1*	26.4	32.6*	13.3
CCn1c(=O)c2cc(OC)c(OC)cc2n(CC(=O)c2ccc(OC)c(OC)c2)c1=O	47.4*	5.0	21.7	11.0
CCn1c(=O)c(CCC(=O)NCc2ccccn2)nc2c(C)nn(-c3ccccc3)c21	-17.9	-8.9	-6.3	-10.5
O=C1COC2(CCN(Cc3ccco3)CC2)CN1c1cncnc1	-155.1	-40.3	-26.5	.
COc1cc(CCC(=O)NC2CCCc3ccccc32)cc(OC)c1OC (stereo not drawn)	8.3	5.0	8.1	1.3
Cc1cc(C)cc(NC(=O)Cc2nc(-c3ccccn3)n[nH]2)c1	-1.2	-10.4	-4.4	-52.3
Cc1c(C(=O)NC(C)C(C)C)nnn1-c1cccc2c1CCN(c1ccc(C#N)cn1)C2 (stereo not drawn)	-6.7	4.3	0.0	-8.0
O=C(Nc1ccc(F)cc1F)C1Cc2ccccc2CN1C(=O)c1ccco1 (stereo not drawn)	-113.0	-22.2	-23.6	13.8
Cc1oc(CNS(=O)(=O)c2cc(Cl)ccc2Cl)nc1C(=O)N1CCC(C)CC1	-15.5	-6.2	-5.3	-1.5
O=C1CC(C(=O)Nc2ccccc2)n2nc(-c3ccccc3)cc2N1 (stereo not drawn)	34.4*	12.5	7.1	11.4
CCc1nnc(-c2ccc3ccn(CC(=O)N4CCN(c5ccccn5)CC4)c3c2)o1	38.6*	30.9*	83.2*	75.9*
COCCCNC(=O)c1ccc(Cn2c(=O)c3ccccc3n(CC(=O)Nc3ccc(OC)cc3OC)c2=O)cc1	.	.	5.0	74.6*
O=C(CSc1nc2ncc(Cl)cc2[nH]1)Nc1ccc(OCc2ccccc2)cc1	-58.4	-13.6	-0.1	38.1*
Cc1nnc(-c2ccc3ccn(CC(=O)N4CCN(c5ccccn5)CC4)c3c2)o1	-8.4	-0.3	0.0	3.1
SMILES	USP30 inh	USP28 inh	OTUD3 block	USP17 inh
CCCCCc1cc(O)c2c(ccc3c(O)c4c(cc32)C(C)(C)c2cc(O)cc(O)c2C4=O)c1	-16.6	9.7	3.9	31.2*
COc1nccnc1N1CCC(N(C)C(=O)NCc2ccc(F)cc2)C1 (stereo not drawn)	-4.3	-5.7	-10.6	-5.5
O=C(CSc1ccc(-c2ccccc2)nn1)Nc1ccc(F)c([N+](=O)[O-])c1	3.1	4.2	-3.5	1.8
CCc1ccc2nc(NC(=O)c3ccc(=O)[nH]c3)sc2c1	1.2	0.7	0.1	33.3*
Fc1cccc(-n2cc(-c3noc(-c4ccc[nH]4)n3)nn2)c1	77.0*	46.0*	20.5	43.1*
CCN1CCC2(CCN(C(=O)c3cnc(C)cn3)CC2)C1=O	9.3	7.4	13.6	-6.6
CC(C)CC1NC(=O)C2CC(O)CN2C1=O (stereo not drawn)	37.1*	19.7	12.9	19.0
O=C1CC(C(=O)Nc2ccc(Cl)cc2)c2c(nc(N3CCCCC3)[nH]c2=O)N1 (stereo not drawn)	i	-96.2	-111.6	-92.4
COc1ccc(-c2ocnc2C(=O)Nc2cccc(Cl)c2C)cc1OC	58.4*	-0.1	-5.7	28.0
O=C(Nc1cc(S(=O)(=O)N2CCOCC2)ccc1N1CCOCC1)c1cc2c(s1)CCCC2	30.3*	8.1	7.2	16.4
COc1cc(CN(C(=O)c2oc3cc(C)ccc3c2C)c2ccccn2)cc(OC)c1OC	-10.0	11.3	6.4	16.8
CC1CCc2noc(C3CCN(C(=O)Cc4ccccc4F)CC3)c2C1 (stereo not drawn)	-9.7	-6.1	-3.2	-14.4
Cc1nc2c(-c3cccs3)cnn2c(C)c1C	-202.5	-177.6	-22.6	-41.7
O=[N+]([O-])c1ccc(NCC2COc3ccccc3O2)c(Cl)c1 (stereo not drawn)	25.7	72.5*	10.6	7.2
Cc1nc(-c2ccccc2Cl)sc1C(=O)N1CCC(C(N)=O)CC1	7.6	-0.3	6.2	13.3
NS(=O)(=O)c1ccc(CCNC(=O)COC(=O)c2cc(-c3ccc(Cl)cc3)nc3ccccc23)cc1	39.4*	36.7*	9.1	30.3*
Cc1ccc(NC(=O)CC2C(=O)Nc3nc(-c4ccccc4)nn32)cc1 (stereo not drawn)	20.9	11.3	13.1	44.6*
Cc1cc2ncc(-c3ccsc3)c(N)n2n1	-8.1	-2.1	3.4	-5.0
Cc1cc(NC(=O)C(=O)NCC2CCN(C(C)C)CC2)no1	33.3*	2.3	9.7	9.7
Cn1c(=O)c2c(C(=O)Nc3ccc(Cl)cc3)cc(=O)n(C)c2n(C)c1=O	-39.8	-26.9	-15.4	-9.8
CC1CC(=O)Nc2cc(S(=O)(=O)Nc3cccc(F)c3)ccc2S1 (stereo not drawn)	31.4*	13.8	13.0	11.8
COc1cc(-c2cc(-c3ccccc3Br)nc(N)c2C#N)cc(OC)c1OC	-40.0	-21.6	-16.4	-7.3
CC(C)N1CCc2c(sc(NC(=O)CSc3ccc(F)cc3)c2C(N)=O)C1	-2.6	6.2	-2.6	-8.2
COc1ccc(-c2cc(-c3ccc(F)cc3)[nH]c(=O)c2C#N)cc1	79.0*	15.7	23.9	.
Cc1oc(-c2[nH]ncc2C(=O)N2CCCC2)cc1S(=O)(=O)N1CCOCC1	-64.2	-3.9	11.9	-27.6
COC(=O)c1cc2oc3ccccc3c2n1CC(=O)Nc1ccc(Br)cc1F	-123.5	-19.6	-6.0	-20.4
O=C(Nc1ccc(F)c(Cl)c1)c1ccc(N2CCCCS2(=O)=O)cc1Cl	-0.1	52.0*	-9.3	3.3
Cc1[nH]nc(-n2cnnc2)c1NS(=O)(=O)c1ccc(F)cc1	14.6	1.0	-0.5	6.0
COc1ccc(-n2ccc(=O)c(-c3nc(-c4ccccc4C)no3)n2)cc1	37.6*	10.9	12.2	19.2
COc1ccc(CN2CCN(S(=O)(=O)c3cccnc3)CC2)cn1	17.7	6.6	11.4	15.1
